According to ChEMBL document CHEMBL3988442, “University of Dundee, Small-Polar-MMV Screening Library” (2021):
For some of these results: Potency and affinity values are given separately.

Assays:
Parameters in all cases: scale not given: direction of the effect not stated beside the values
[1] = molecular target: Protein translocase subunit SecA (Escherichia coli (strain K12)) (UniProt P10408); assay: Assay to Identify E. coli SecA ATPase Inhibitors; type: functional; settings: 30 µM
[2] = molecular target: T1, Ubiquitin-activating enzyme e1, putative (Leishmania donovani (strain BPK282A1)) (UniProt E9BSI1); assay: Leishmania donovani Ubiquitin Activating Enzyme (LdE1); type: functional; settings: 30 µM
T1 sequence (whole entry): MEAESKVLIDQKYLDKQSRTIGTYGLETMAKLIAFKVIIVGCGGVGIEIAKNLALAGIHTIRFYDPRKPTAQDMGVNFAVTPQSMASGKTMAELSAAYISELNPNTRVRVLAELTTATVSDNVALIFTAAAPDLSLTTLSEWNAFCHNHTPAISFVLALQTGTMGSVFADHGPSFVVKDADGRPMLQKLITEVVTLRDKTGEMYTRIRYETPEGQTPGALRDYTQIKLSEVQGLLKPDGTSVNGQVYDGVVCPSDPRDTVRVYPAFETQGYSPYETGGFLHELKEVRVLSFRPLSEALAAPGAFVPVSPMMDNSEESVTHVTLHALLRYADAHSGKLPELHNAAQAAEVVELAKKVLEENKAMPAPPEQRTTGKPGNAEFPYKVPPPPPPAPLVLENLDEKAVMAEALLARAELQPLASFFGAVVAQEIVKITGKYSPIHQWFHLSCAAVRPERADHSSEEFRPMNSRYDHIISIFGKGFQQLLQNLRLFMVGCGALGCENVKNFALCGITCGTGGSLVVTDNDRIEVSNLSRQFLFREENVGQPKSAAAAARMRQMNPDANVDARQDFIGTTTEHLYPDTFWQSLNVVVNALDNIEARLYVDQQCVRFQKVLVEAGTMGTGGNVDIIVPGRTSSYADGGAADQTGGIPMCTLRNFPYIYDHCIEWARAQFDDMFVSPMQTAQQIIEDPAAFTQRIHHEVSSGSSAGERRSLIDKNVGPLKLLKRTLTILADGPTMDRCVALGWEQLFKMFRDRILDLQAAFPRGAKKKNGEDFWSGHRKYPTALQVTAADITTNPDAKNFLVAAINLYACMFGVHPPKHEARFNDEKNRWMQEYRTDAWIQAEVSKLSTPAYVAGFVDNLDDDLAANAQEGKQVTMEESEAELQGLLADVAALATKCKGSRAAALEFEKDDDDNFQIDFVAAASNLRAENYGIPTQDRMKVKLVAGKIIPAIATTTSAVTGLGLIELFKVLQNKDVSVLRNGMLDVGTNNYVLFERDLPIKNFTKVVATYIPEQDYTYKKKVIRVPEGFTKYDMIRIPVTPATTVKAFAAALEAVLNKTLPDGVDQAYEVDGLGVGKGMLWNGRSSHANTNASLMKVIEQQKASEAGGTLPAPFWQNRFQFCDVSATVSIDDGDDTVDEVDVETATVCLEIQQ

[3] = molecular target: AMP-activated protein kinase, AMPK (Homo sapiens) (UniProt P54646+O43741+P54619+Q9UGJ0+Q9Y478+Q13131+Q9UGI9); assay: AMP-dependent Kinase enzyme assay. An in vitro enzyme assay that detects ADP turnover that is directly proportional to AMPK activity. This uses naive AMPK that is activated during the assay with MK-8722; type: functional; settings: 30 µM
[4] = molecular target: Sialic acid-binding Ig-like lectin 9 (Homo sapiens) (UniProt Q9Y336); assay: Hs-Siglec9 ALPHAscreen SOP 20170721; settings: 10 µM
[5] = system: Trypanosoma cruzi; assay: Trypanosoma cruzi phosphomannomutase and mannose-1-phosphate guanylyltransferase assay; type: functional; settings: 10 µM
[6] = molecular target: T2, Arginase-2, mitochondrial (Homo sapiens) (UniProt P78540); assay: in vitro enzyme assay to detect the production of urea directly proportional to the activity of Arginase II; type: functional; settings: 33.3 µM; further: in the data most compounds retested in dose-response had high values
T2 sequence (whole entry): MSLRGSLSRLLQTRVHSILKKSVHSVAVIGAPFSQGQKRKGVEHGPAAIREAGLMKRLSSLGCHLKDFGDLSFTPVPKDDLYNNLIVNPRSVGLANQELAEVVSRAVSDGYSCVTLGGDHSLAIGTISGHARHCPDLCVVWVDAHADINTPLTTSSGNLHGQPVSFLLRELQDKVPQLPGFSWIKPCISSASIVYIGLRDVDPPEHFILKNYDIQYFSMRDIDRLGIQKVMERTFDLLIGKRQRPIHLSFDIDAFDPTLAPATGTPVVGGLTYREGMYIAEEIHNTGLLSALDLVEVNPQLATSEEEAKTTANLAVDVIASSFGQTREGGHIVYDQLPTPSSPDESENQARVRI

[7] = molecular target: T3, Proteasome subunit beta (Trypanosoma cruzi) (UniProt O96673); assay: Trypanosoma cruzi proteasome chymotrypsin-like activity (TcProtChymo) assay.; further: in the data most compounds retested in dose-response had high values; type: functional; settings: 9.37 µM
T3 sequence (whole entry): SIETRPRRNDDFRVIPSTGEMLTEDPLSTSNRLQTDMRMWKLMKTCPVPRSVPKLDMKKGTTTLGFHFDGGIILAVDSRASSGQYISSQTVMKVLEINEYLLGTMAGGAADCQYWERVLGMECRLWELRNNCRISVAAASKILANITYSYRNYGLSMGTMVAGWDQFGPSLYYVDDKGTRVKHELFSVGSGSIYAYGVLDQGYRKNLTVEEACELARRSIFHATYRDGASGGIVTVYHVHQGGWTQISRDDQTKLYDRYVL

[8] = organism: Homo sapiens; assay: To identify inhibition of the IFN signalling (Jak-Stat) pathway via expression of an eGFP reporter gene under the control of an IFN-stimulated response element (ISRE) containing MxA promoter.; type: functional; settings: 30 µM
[9] = molecular target: T4, Tyrosyl-tRNA synthetase, putative (Trypanosoma cruzi (strain CL Brener)) (UniProt Q4DSP6); assay: Trypanosoma cruzi tyrosyl tRNA synthetase (TcYRS) _High Tyrosine SOP; type: functional; settings: 30 µM; further: in the data most compounds retested in dose-response had high values
T4 sequence (whole entry): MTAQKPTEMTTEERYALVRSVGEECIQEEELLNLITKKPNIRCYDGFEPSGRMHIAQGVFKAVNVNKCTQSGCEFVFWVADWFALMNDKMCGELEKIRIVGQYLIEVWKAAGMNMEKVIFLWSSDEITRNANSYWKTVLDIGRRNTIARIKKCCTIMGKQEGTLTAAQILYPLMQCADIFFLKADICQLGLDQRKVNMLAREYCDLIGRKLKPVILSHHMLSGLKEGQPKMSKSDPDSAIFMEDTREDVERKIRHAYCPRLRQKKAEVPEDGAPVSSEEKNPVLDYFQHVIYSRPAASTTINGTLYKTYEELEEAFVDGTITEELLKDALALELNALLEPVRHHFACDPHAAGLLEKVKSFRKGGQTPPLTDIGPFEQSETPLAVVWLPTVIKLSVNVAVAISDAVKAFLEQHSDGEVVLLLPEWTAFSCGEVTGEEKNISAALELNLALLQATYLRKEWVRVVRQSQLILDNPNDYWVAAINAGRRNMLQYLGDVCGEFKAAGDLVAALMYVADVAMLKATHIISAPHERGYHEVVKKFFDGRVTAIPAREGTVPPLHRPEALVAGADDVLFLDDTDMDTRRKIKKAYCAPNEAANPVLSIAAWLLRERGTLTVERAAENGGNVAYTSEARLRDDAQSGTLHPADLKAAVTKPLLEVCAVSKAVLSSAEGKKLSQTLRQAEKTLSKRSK

[10] = molecular target: T4, Tyrosyl-tRNA synthetase, putative (Trypanosoma cruzi (strain CL Brener)); assay: Trypanosoma cruzi tyrosyl tRNA synthetase (TcYRS) SOP; type: functional; settings: 30 µM
[11] = molecular target: Chromo domain-containing protein 1 (Saccharomyces cerevisiae (strain ATCC 204508 / S288c) (Baker's yeast)) (UniProt P32657); assay: ScCHD-1 Enzyme Inhibition Assay; type: functional; settings: 30 µM; further: in the data most compounds retested in dose-response had high values
Chain of Chromo domain-containing protein 1 (Saccharomyces cerevisiae (strain ATCC 204508 / S288c) (Baker's yeast)) (P32657 whole entry, the tested form may be a part): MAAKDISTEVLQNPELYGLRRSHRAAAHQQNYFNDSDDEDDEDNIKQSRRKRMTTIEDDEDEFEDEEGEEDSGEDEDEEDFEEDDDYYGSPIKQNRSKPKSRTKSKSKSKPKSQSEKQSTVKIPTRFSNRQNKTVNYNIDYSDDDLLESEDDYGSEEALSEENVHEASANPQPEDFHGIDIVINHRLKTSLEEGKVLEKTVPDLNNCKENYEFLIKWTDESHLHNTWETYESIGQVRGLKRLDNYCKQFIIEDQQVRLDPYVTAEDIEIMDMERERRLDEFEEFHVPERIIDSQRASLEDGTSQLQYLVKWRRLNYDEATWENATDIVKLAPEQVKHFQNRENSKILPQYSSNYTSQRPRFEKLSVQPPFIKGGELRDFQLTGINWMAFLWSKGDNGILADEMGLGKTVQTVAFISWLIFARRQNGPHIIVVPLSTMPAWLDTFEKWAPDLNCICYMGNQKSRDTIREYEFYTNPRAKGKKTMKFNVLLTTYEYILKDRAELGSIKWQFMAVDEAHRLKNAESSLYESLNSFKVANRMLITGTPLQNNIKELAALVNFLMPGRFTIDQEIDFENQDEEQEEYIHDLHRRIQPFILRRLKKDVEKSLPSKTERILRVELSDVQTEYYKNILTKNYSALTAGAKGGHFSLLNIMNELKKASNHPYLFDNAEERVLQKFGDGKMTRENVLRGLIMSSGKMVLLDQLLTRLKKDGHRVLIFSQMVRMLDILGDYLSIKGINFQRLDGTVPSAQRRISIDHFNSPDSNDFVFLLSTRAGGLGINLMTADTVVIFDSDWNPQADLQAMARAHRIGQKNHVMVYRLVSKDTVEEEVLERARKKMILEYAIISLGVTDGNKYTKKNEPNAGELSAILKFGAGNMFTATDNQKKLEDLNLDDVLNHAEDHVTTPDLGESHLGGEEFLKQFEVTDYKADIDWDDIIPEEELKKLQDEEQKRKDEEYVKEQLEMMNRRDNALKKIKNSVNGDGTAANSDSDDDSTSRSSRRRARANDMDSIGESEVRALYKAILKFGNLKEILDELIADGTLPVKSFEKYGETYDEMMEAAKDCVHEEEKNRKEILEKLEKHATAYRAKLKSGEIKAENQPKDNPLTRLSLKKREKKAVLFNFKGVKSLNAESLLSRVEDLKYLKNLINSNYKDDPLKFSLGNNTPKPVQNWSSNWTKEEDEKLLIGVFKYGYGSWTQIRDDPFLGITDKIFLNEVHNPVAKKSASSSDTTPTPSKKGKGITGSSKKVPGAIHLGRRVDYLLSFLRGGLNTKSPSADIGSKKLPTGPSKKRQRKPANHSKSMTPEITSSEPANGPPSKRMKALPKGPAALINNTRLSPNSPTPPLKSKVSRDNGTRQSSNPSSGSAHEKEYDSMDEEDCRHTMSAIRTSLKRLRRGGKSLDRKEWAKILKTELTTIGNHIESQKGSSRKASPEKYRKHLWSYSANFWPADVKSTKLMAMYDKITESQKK

Chain of Protein translocase subunit SecA (Escherichia coli (strain K12)) (P10408 whole entry): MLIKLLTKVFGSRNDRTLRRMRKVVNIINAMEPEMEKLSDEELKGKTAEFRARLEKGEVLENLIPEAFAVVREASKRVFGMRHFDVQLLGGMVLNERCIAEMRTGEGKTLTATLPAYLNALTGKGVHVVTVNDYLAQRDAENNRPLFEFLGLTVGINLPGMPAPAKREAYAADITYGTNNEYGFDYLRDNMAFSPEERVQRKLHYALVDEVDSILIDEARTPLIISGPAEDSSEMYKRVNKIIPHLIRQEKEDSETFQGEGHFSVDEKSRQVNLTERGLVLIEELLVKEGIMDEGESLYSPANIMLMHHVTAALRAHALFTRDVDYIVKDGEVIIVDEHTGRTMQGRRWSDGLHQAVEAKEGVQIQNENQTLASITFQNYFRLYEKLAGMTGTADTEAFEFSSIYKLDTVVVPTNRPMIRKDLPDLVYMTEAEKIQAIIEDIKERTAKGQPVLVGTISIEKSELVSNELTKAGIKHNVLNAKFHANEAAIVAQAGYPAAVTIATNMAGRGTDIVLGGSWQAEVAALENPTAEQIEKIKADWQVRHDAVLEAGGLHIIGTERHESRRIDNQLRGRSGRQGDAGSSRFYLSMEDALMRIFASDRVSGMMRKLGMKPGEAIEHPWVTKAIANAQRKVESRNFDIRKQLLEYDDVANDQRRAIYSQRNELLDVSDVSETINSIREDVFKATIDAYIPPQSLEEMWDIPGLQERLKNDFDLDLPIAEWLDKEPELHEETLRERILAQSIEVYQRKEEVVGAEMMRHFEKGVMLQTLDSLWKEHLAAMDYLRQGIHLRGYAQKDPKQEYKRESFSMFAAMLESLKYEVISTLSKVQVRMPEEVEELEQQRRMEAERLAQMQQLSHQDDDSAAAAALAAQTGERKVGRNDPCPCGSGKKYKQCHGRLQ
Chain of Sialic acid-binding Ig-like lectin 9 (Homo sapiens) (Q9Y336 whole entry): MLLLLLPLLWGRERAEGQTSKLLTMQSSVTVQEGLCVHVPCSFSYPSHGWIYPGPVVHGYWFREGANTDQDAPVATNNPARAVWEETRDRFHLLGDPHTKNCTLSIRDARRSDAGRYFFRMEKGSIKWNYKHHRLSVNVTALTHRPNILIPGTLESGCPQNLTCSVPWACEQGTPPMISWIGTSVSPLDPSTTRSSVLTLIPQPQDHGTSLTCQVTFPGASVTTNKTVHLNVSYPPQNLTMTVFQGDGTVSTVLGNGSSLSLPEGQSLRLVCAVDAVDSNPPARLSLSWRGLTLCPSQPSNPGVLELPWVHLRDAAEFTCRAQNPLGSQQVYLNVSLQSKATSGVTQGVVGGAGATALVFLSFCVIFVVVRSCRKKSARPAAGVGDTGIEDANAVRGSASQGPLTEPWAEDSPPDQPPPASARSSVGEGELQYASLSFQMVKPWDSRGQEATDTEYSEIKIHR

| Compound | Percent Effect [1] [%] | Percent Effect [2] [%] | Percent Effect [3] [%] | Percent Effect [4] [%] | Percent Effect [5] [%] | Percent Effect [6] [%] | Percent Effect [7] [%] | Percent Effect [8] [%] | Percent Effect [9] [%] | Percent Effect [10] [%] | Percent Effect [11] [%] |
| --- | --- | --- | --- | --- | --- | --- | --- | --- | --- | --- | --- |
| O=C(NCCO)Nc1cccc(Cl)c1SC(F)F | -7.96 | -1.39 | 0.408 | 20.6 | -3.01 | 0.883 | 13.9 | 28.9 | -5.26 | -15.4 | -1.91 |
| CN(C)C(=O)CN1C[C@@H]2CC[C@H](C1)N(Cc1cc(F)ccc1F)C2 | -2.16 | 5.48 | 42.7 | 2.19 | -9.13 | -2.79 | 20.6 | 15.6 | 4.17 | 6.17 | -5.68 |
| COc1ccccc1CNC(=O)C1=NN(c2ccc(C)cc2)C(=O)CN1 | -2.03 | 13.5 | -0.556 | 34.6 | -3.62 | -0.248 | 15.2 | 98.2 | -6.45 | -3.7 | -2.26 |
| CNC(=O)C1CCN(C(=O)CCn2cccn2)CC1 | -7.35 | 13.5 | 2.1 | 7.36 | -4.92 | 5.73 | -1.44 | 19.3 | -0.99 | -1.22 | 6.84 |
| COc1c(C)cnc(CN2CCC(N(C)C(C)C(N)=O)CC2)c1C (stereo not drawn) | -2.36 | 13 | 3.82 | -8.74 | -3.56 | -0.712 | 8.95 | 42.8 | 8.74 | 14.6 | -7.36 |
| Cc1cccc(C2(CNC(=O)CCNS(C)(=O)=O)CCCC2)c1 | -6.74 | 15.2 | -3.25 | 11.3 | 4.44 | -11 | 6.31 | -4.41 | 5.42 | 8.86 | -5.61 |
| N#Cc1cccc(S(=O)(=O)NC2CCN(Cc3ccccc3)C2=O)c1 (stereo not drawn) | -2.71 | 12.7 | 0.264 | 4.28 | -4.44 | -6.84 | 2.21 | 1.05 | 3.45 | 11.4 | -7.32 |
| Cc1ncc(CNCC2CCCN2c2cccnn2)s1 (stereo not drawn) | 0.235 | 8.86 | -1.3 | -1.84 | 3.79 | 5.38 | 15.9 | 22.7 | 9.38 | 12.7 | -17.8 |
